AHR act: AHR activators, primary screen, cell-based, luminescence, luciferase reporter, human; AHR-responsive luciferase reporter cells; activation, % at 5 µM; hit rate 2.5% among 320,000; in the data active = activation above about 47%;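 also: 0% = vehicle wells and 100% = reference agonist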
Target sequence (P35869 whole entry, looked up): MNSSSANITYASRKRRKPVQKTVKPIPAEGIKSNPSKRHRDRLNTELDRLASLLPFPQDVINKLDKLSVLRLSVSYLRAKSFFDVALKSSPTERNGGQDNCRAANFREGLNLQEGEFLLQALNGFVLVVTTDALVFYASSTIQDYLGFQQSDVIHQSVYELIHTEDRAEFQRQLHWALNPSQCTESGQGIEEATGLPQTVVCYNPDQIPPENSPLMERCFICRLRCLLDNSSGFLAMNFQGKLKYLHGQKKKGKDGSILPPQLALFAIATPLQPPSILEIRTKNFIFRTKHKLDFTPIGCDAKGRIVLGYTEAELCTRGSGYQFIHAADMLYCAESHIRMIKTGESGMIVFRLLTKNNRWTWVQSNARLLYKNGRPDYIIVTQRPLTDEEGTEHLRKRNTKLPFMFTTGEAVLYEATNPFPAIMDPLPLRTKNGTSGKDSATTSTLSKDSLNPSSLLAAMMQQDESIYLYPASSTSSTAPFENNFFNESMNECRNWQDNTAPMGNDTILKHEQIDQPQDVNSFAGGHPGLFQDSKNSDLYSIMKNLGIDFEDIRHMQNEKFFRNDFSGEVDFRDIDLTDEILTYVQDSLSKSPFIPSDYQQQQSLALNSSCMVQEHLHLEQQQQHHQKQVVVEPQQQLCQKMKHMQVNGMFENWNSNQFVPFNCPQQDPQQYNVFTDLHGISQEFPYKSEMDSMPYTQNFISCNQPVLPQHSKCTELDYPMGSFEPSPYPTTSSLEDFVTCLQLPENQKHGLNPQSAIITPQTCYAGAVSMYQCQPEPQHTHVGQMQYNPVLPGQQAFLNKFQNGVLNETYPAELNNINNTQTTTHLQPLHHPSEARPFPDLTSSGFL
NR3A LBD binder: binders of NR3A ligand-binding domain, primary screen, biophysical, differential scanning fluorimetry, uHTS. Tm shift relative to glycine control, % at 25 µM. Glutamate receptor ionotropic, NMDA 3A (GRIN3A) ligand-binding domain. AID 1259313, 2017. NR3A LBD differential scanning fluorimetry, Tm shift; 0% = protein alone, 100% = glycine-bound protein. hit rate 2.5% among 340,000;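 active = melting temperature shift of at least 10% of the positive control shift, at one fixed dose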
rCAG RNA binder: binders of r(CAG) RNA repeats, primary screen, biochemical, fluorescence; r(CAG) RNA repeat, TO-PRO-1 dye displacement fluorescence; inhibition, % at 3 µM; hit rate 1.3% among 370,000;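 active = inhibition above the plate cutoff, the mean of all test compounds on that plate plus 3 SD, cut at about 35% in these data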;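 also: 0% = DMSO alone and 100% = 100 µM mitoxantrone as full dye displacement; higher means more dye released from RNA so lower well fluorescence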
proKLK7 act: proKLK7 zymogen activators, primary screen, biochemical, fluorescence intensity; Kallikrein-7 (Homo sapiens), P49862; purified proKLK7, EDANS-DABCYL substrate fluorescence; 100% is mature enzyme control, 0% vehicle; activation, % at 7 µM; hit rate 0.9% among 370,000;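 active = activation above the mean of all tested compounds plus 3 SD, computed per campaign excluding outliers beyond control limits, cut at about 13% in these data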
ADAM17 inh: ADAM17 inhibitors, primary screen, biochemical, QFRET | Disintegrin and metalloproteinase domain-containing protein 17 (Homo sapiens), P78536 | recombinant ADAM17, EDANS/DABCYL FRET peptide cleavage | inhibition, % at 6.95 µM | hit rate 0.83% among 370,000 | AID 720648, 2013;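 active = inhibition above the mean of compounds lying between control limits plus 3 SD, set per campaign, cut at about 8.5% in these data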;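 also: 0% = DMSO-only wells as the low control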
ADAM10 inh: human ADAM10 inhibitors, primary screen, biochemical, QFRET, HTS; recombinant ADAM10, EDANS/DABCYL FRET peptide cleavage, 3 h; inhibition, % at 7 µM; Disintegrin and metalloproteinase domain-containing protein 10 (Homo sapiens), O14672; hit rate 0.62% among 370,000;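 active = inhibition above a per-campaign cutoff equal to the mean of compounds falling between control-based bounds plus 3 SD, cut at about 20% in these data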;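 also: 0% = DMSO wells while the 100% control is not disclosed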
The depositor's hits bear a star; i = inactive; x = no result shown. Only some compounds are listed: those with a hit (about 7% of all), similar ones and a draw of the others.

SMILES	AHR act	NR3A LBD binder	rCAG RNA binder	proKLK7 act	ADAM17 inh	ADAM10 inh
COc1cc(NC(=S)NCCc2c[nH]c3ccccc23)c(OC)cc1Cl	3	36*	7	0	8	11
CC(=O)N[C@H]1C[C@@H]2O[C@H](CO)CC[C@@H]2O[C@@H]1CCc1ccc(-c2ccc(F)cc2)cc1	x	x	3	1	-3	-7
Cc1ccc(CNC(=O)C2CCCN(c3cnccn3)C2)cc1 (configuration not stated)	58*	1	-5	1	-15	-40
CN(CC(=O)Nc1ccc(Cl)cc1)C(=O)CNC(=O)c1ccc(Br)o1	0	2	-2	1	-1	-2
COc1ccccc1NC(=O)CSc1nc2n[nH]c(C)c2c(=N)n1-c1ccccc1Cl	75*	2	17	-1	3	8
Cc1c(Cl)cccc1NC(=O)CCN1C(=O)C2CC=CCC2C1=O (configuration not stated)	0	11*	-3	0	-2	-2
COC(=O)[C@]12C[C@H](CC(=O)N3CCCCC3)C(=O)N(Cc3cccc4ccccc34)C1=C[C@H](C1CCCC1)O[C@@H]2C	x	x	9	0	4	9
COc1ccc(C(=O)c2ccc(OC)c(Br)c2)cc1Br	4	-6	3	0	0	4
CCOC(=O)[C@]12CCC=C1N(Cc1cccc3ccccc13)C(=O)[C@H](CC(=O)N1CCN(C(=O)C3CC3)CC1)C2	x	x	3	0	-1	-11
Fc1cccc(NC(=S)Nc2ccc(Br)cc2)c1	-1	27*	7	0	-3	-15
COc1ccc2c(c1)[C@]1(C(=O)N2C)C2=C(CCCC2=O)Oc2cc(C)oc(=O)c21	x	x	2	1	-1	2
Cc1ccc(NC(=O)CS(=O)CC(=O)Nc2ccc3c(c2)OCO3)cc1Cl (configuration not stated)	8	30*	16	0	0	-1
Cc1nc(NCCCn2ccnc2)c2ccccc2n1	57*	3	-2	0	-5	0
Cn1c(=O)c2cc(NC(=S)NCc3ccccc3F)ccc2n1Cc1ccc(F)cc1	x	x	1	-3	-480	i
O=c1c2cc(Cl)ccc2[nH]c(=S)n1Cc1cccs1	20	19*	7	1	1	9
CC(CCN1CCC(C(O)(c2ccccc2)c2ccccc2)CC1)Oc1cccc(C(F)(F)F)c1 (configuration not stated)	x	x	-1	1	6	9
C=CCn1c(=O)c(C(=O)Nc2ccccc2O)c(O)c2ccccc21	63*	-1	30	0	-14	-58
Cc1[nH]n(-c2cccc3ccccc23)c(=O)c1C=Nc1ccc2[nH]c(=O)[nH]c2c1	10	-2	8	0	2	1
CC1CCCN(C(=O)COc2ccc3c(c2)OCO3)C1 (configuration not stated)	52*	-2	-2	0	0	-7
O=C(Cc1nnc(NC(=O)c2ccccc2)s1)N/N=C\c1ccc(O)c(O)c1	56*	4	18	-2	1	-3
Cc1ccc(S(=O)(=O)N(C)CC(=O)OCC(=O)NC(c2ccccc2)c2ccccc2)cc1	1	24*	-5	0	3	4
Cc1nn(-c2ccccc2)c2[nH]c(=O)c(CNc3ccc(N4CCOCC4)cc3)cc12	4	1	8	1	-4	-6
Cc1occc1C(=O)Nc1ccc2c(c1)CCC2	2	11*	7	0	8	16

Screens (PubChem)
